Activity calls are given as the source filed them. Unless noted, no rule for the calls is given here.
Tests used:
[1] = test system: Wnt5a (protein binding on small-molecule microarray); test: small molecules binding Wnt5a protein – biophysical, small-molecule microarray, 635/667 nm fluorescence, primary screen (AID 1142); conditions: 635 nm fluorescence, higher = more signal;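 also: fluorescence read at 667 nm with signal to noise per printed feature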
[2] = ATP-based viability of Huh7 replicon cells – cell-based, CellTiter-Glo luminescence, basal, 48 h, cytotoxicity control for HCV replication inhibitor project, primary screen (AID 1143); conditions: higher = more signal, called active from +8 up or from −8 down;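 also: Huh7 hepatoma cells carrying a hepatitis C replication reporter with no stimulus; test concentration not given here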
[3] = Pseudomonas biofilm growth suppression – PAO1 strain, BacTiter-Glo luminescence, LB-PBS, primary screen (AID 1144); conditions: P. aeruginosa PAO1 biofilm, 12 h, higher = more signal
[4] = basal CRE-LacZ reporter activity in PC12 – cell-based, unstimulated, primary screen (AID 1145); conditions: no forskolin, luminescence, 4.5 h, higher = more signal, called active from +8 up or from −8 down
[5] = forskolin-driven CRE-LacZ activity in PC12 – cell-based, CRE-LacZ reporter, forskolin-stimulated, primary screen (AID 1146); conditions: luminescence, 4.5 h, higher = more signal, called active from +8 up or from −8 down;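 also: PC12 cells with 6xCRE LacZ reporter stimulated by forskolin 10 µM; beta-galactosidase reporter signal reflecting CREB driven transcription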
[6] = biological target: Streptavidin (Streptomyces avidinii) (UniProt P22629); test: compounds binding control protein streptavidin – biophysical, small-molecule microarray, 635/667 nm fluorescence, artefact control for SMM compound annotation, primary screen (AID 1147); conditions: higher = more signal;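 also: signal reflects streptavidin binding to arrayed compounds as a control protein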
[7] = probe aInhba binding on compound microarray – biochemical, small-molecule microarray, 635/667 nm fluorescence, primary screen (AID 1148); conditions: higher = more signal;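 also: score merges 667nm spot fluorescence with signal-to-noise for antibody binding to printed compounds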
Torsin-1A (Homo sapiens) [8] = biological target: Torsin-1A (Homo sapiens) (UniProt O14656); test: TOR1A wild-type binding on microarray – cell lysate, small-molecule microarray, lysate, 635/667 nm, primary screen (AID 1149); conditions: COS7 hTOR1A-WT lysate, 635 nm fluorescence, higher = more signal
Torsin-1A (Homo sapiens) [9] = biological target: Torsin-1A (Homo sapiens) (UniProt O14656); test: torsin A mutant lysate binding on microarrays – cell lysate, small-molecule microarray, COS7 lysate, 635/667 nm fluorescence, primary screen (AID 1150); conditions: COS7 hTOR1A mutant lysate, 635 nm fluorescence, higher = more signal;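 also: score pools 667 nm emission and signal to noise measuring lysate protein binding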
[10] = test system: Sonic hedgehog protein (Shh); test: Sonic hedgehog microarray binding compounds – biochemical, small-molecule microarray, 635/667 nm fluorescence, primary screen (AID 1151); conditions: 635 nm fluorescence, higher = more signal;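 also: Shh protein binding to compounds spotted on small-molecule microarray slides; score combines spot fluorescence intensity with signal-to-noise across triplicate slides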
[11] = optical density shifts of acrAB sulA E. coli – strain DRC41, OD650, 48 h, E. coli filamentation inducer project, primary screen (AID 1152); conditions: higher = more signal, called active from +8 up or from −8 down;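 also: E. coli MC1000 strain DRC41 lacking acrAB efflux pump and sulA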
[12] = probe aLefty1 binding on compound microarray – biochemical, small-molecule microarray, 635/667 nm fluorescence, primary screen (AID 1153); conditions: higher = more signal;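 also: score merges spot fluorescence with signal-to-noise ratio from the scanned slide images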
[13] = plasmodial surface anion channel blockers, osmotic lysis – cell-based, P. falciparum Indochina, OD700, 1 h, primary screen (AID 1154); conditions: P. falciparum Indochina infected RBC osmotic lysis, higher = more signal, called active from +8 up or from −8 down
[14] = plasmodial surface anion channel blockers, osmotic lysis – cell-based, P. falciparum Indochina, OD700, 2 h, primary screen (AID 1155);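 also: lysis reports solute entry through the parasite surface anion channel PSAC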; conditions: P. falciparum Indochina infected erythrocytes, higher = more signal, called active from +8 up or from −8 down
[15] = changes in parasitized red cell lysis, either direction – P. falciparum Indochina, OD700, 3 h, PSAC antagonist project, primary screen (AID 1156); conditions: P. falciparum-infected erythrocytes, osmotic lysis, higher = more signal, called active from +8 up or from −8 down
[16] = plasmodial surface anion channel blockers, osmotic lysis – cell-based, P. falciparum Indochina, OD700, 18 h, primary screen (AID 1157); conditions: P. falciparum Indochina infected erythrocytes, osmotic lysis OD700, 18 h; higher = more signal, called active from +8 up or from −8 down
[17] = S6 kinase pathway phospho-S6 level changes – cell-based, A549, cytoblot, luminescence, serum-stimulated, primary screen (AID 1158); conditions: 5 h, higher = more signal;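 also: serum-stimulated A549 lung adenocarcinoma cells; signal is phosphorylated S6 detected by cytoblot immunostaining with HRP secondary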
[18] = biological target: NADPH oxidase 2 (Homo sapiens) (UniProt P04839); test: compounds shifting NOX2 Amplex Red fluorescence – cell-based, HEK293-NOX2, PMA-stimulated, NOX inhibitor project, primary screen (AID 1159); conditions: 45 min, higher = more signal, called active from +8 up or from −8 down; also: test concentration not given here
[19] = biological target: NADPH oxidase 4 (Homo sapiens) (UniProt Q9NPH5); test: compounds shifting NOX4 Amplex Red fluorescence – cell-based, HEK293-NOX4, tetracycline-induced, NOX inhibitor project, primary screen (AID 1160); conditions: HEK293-NOX4, Amplex Red H2O2 fluorescence, 45 min; higher = more signal, called active from +8 up or from −8 down
[20] = biological target: NADPH oxidase 5 (Homo sapiens) (UniProt Q96PH1); test: compounds shifting NOX5 Amplex Red fluorescence – cell-based, HEK293-NOX5, NOX inhibitor project, primary screen (AID 1161); conditions: HEK293-NOX5, ionomycin, 45 min, higher = more signal
NADPH oxidase 5 (Homo sapiens), sequence (Q96PH1 whole entry, looked up): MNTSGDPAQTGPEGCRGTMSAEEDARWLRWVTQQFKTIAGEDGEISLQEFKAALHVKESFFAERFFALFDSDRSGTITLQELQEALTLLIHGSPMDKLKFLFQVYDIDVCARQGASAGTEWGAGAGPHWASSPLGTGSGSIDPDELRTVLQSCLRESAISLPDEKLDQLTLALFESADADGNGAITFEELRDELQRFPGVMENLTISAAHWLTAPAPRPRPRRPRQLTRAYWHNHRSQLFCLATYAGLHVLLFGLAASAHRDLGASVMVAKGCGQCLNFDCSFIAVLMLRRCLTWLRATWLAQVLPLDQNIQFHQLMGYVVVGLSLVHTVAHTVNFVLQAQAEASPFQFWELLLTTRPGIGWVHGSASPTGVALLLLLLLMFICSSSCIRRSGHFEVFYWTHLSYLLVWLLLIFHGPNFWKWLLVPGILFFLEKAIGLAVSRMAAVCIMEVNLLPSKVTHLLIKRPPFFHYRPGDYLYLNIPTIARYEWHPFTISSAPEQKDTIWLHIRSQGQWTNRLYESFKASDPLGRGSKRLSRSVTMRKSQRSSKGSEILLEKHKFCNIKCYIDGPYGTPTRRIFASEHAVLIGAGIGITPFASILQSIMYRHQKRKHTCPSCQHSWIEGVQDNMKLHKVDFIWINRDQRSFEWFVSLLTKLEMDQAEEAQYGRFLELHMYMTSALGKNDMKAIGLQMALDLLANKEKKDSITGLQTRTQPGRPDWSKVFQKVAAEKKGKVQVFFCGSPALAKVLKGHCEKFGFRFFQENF

Torsin-1A (Homo sapiens), sequence (O14656 whole entry, looked up): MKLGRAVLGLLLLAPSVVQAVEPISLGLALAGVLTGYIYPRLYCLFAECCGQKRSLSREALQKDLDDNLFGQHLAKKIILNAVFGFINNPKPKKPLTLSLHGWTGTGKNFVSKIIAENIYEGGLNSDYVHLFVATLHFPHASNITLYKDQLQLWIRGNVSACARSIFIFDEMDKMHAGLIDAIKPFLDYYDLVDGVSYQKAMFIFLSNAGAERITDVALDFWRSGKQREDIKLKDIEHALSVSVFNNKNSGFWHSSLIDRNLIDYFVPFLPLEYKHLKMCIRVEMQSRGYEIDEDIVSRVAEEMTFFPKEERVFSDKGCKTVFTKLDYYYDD
Streptavidin (Streptomyces avidinii), sequence (P22629 whole entry, looked up): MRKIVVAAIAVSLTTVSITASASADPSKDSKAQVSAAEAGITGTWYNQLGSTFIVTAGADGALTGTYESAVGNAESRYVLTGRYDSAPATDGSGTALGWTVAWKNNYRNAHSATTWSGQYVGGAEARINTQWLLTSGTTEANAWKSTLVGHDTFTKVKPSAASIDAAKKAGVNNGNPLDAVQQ
NADPH oxidase 4 (Homo sapiens), sequence (Q9NPH5 whole entry, looked up): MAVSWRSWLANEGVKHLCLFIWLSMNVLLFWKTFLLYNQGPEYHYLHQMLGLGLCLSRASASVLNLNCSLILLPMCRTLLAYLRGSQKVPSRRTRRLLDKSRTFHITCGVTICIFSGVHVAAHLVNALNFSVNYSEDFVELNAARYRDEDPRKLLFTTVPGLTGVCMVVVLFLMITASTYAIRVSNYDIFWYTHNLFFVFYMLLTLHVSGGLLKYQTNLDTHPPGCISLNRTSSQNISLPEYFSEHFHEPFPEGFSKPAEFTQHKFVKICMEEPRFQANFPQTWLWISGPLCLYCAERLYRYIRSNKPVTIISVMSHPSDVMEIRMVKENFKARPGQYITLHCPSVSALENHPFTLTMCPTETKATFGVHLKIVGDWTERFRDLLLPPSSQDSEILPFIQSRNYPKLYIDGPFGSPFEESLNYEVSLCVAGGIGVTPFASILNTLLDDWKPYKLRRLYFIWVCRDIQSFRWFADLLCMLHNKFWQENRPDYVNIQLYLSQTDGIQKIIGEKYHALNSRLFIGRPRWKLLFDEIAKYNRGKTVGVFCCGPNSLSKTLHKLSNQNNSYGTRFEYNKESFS
NADPH oxidase 2 (Homo sapiens), sequence (P04839 whole entry, looked up): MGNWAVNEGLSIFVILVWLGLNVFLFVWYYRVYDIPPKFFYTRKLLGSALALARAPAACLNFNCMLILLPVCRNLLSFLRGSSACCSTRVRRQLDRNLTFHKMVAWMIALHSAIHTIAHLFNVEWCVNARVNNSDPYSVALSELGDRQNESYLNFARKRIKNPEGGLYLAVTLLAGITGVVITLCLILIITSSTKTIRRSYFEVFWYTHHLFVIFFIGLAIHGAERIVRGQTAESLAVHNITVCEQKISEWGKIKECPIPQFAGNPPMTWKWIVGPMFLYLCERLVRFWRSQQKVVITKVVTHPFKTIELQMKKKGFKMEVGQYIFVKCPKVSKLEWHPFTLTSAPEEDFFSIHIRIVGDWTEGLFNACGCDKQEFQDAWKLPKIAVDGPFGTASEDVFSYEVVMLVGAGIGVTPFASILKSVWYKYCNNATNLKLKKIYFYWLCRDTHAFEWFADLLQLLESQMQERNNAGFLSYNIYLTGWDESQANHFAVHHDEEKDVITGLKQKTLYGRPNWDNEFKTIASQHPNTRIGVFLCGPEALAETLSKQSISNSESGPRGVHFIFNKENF

SMILES	composite z-score [1]	z-score [2]	z-score [3]	z-score [4]	z-score [5]	composite z-score [6]	composite z-score [7]	composite z-score (Torsin-1A (Homo sapiens) [8])	composite z-score (Torsin-1A (Homo sapiens) [9])	composite z-score [10]	z-score [11]	composite z-score [12]	z-score [13]	z-score [14]	z-score [15]	z-score [16]	z-score [17]	z-score [18]	z-score [19]	z-score [20]
CCOC(=O)c1ccc(NC(=O)O[C@H]2[C@H](OC(=O)Nc3ccc4c(c3)OCO4)[C@H](OC(=O)Nc3ccc4c(c3)OCO4)[C@@H](OC)O[C@@H]2CO)cc1	0.662	-2.23 (inactive)	1.55 (inactive)	0.0918 (inactive)	-0.195 (inactive)	0.245	0.386	0.807	0.505	1.76	-0.351 (inactive)	0.408	23.4 (active)	6.99 (inactive)	0.726 (inactive)	1.55 (inactive)	-0.535	-0.984 (inactive)	-0.54 (inactive)	-1.28
O=C1C2C=CC(C(O)c3ccc(Br)cc3)N(Nc3ccccc3F)C2C(=O)N1c1ccccc1 (stereo not given)	-0.0758	-2.94 (inactive)	-1.76 (inactive)	-1.02 (inactive)	-0.0733 (inactive)	0.738	-0.204	-0.423	-0.0946	-0.481	0.894 (inactive)	-0.192	3.67 (inactive)	-0.0291 (inactive)	-0.834 (inactive)	-1.01 (inactive)	0.79	-1.35 (inactive)	-2.56 (inactive)	-0.774
COc1ccc([Si](C)(C)[C@@H]2[C@@H](CCO)O[C@]3(C(=O)N(Cc4ccc(N5CCCCC5=O)cc4)c4ccccc43)[C@H]2C)cc1	0.123	-7.34 (inactive)	-0.701 (inactive)	8.03 (active)	-1.2 (inactive)	0.269	-0.0471	0.0458	0.342	1.72	0.968 (inactive)	0.145	26 (active)	21.8 (active)	0.892 (inactive)	2.63 (inactive)	0.703	0.381 (inactive)	0.706 (inactive)	2.1
CCCCC(=C=CC[C@@H](O)c1ccccc1OCCO)C[C@@H](O)COCc1ccccc1	-0.027	-2.16 (inactive)	-0.631 (inactive)	17.1 (active)	-0.749 (inactive)	-0.385	0.257	-0.745	-0.592	0.697	1.47 (inactive)	0.117	17.5 (active)	1.74 (inactive)	-0.255 (inactive)	-0.385 (inactive)	1.51	-0.123 (inactive)	-0.101 (inactive)	-2.04
O=C1O[C@H](c2ccccc2)[C@H](c2ccccc2)N2[C@H]1[C@@H](C(=O)Nc1nc3ccccc3s1)[C@]1(C(=O)Nc3ccccc31)[C@H]2c1ccc(OCCO)cc1	0.433	-2.91 (inactive)	-0.538 (inactive)	-0.0515 (inactive)	-0.124 (inactive)	0.534	-0.113	0.927	1.2	1.5	-0.222 (inactive)	-0.0099	3.55 (inactive)	2.95 (inactive)	0.458 (inactive)	2.31 (inactive)	-0.357	0.499 (inactive)	0.4 (inactive)	0.992
CN1C(=O)C2C=CC(C(O)C#Cc3ccccc3)N(Nc3ccccc3)C2C1=O (stereo not given)	0.399	0.254 (inactive)	-0.141 (inactive)	-0.515 (inactive)	0.526 (inactive)	1.38	0.153	0.663	0.889	0.592	-0.877 (inactive)	0.545	1.07 (inactive)	0.783 (inactive)	0.0989 (inactive)	1.12 (inactive)	-1.19	-1.22 (inactive)	-4.71 (inactive)	-1.8
CC(=O)c1ccc(C(O)C2C=CC3C(=O)N(c4ccccc4)C(=O)C3N2Nc2ccc(C#N)cc2)cc1 (stereo not given)	-0.14	0.338 (inactive)	-0.864 (inactive)	1.19 (inactive)	0.574 (inactive)	1.14	0.0422	-0.167	0.261	-0.964	-1.54 (inactive)	0.192	18 (active)	2.58 (inactive)	1.27 (inactive)	1.44 (inactive)	-1.15	-2.48 (inactive)	-5.89 (inactive)	-4.43
CCCCC(O)C1C=CC2C(=O)N(c3ccccc3)C(=O)C2N1Nc1ccc(C(C)C)cc1 (stereo not given)	0.261	-0.714 (inactive)	-0.905 (inactive)	1.38 (inactive)	0.232 (inactive)	0.486	0.341	-0.149	0.214	-0.207	-0.759 (inactive)	0.484	2.81 (inactive)	1.44 (inactive)	0.39 (inactive)	1.39 (inactive)	-0.843	-1.5 (inactive)	-3.21 (inactive)	-1.92
COC(=O)c1c2oc(c1C(=O)OC)C(=O)N(C)Cc1cn(nn1)C[C@H](Cc1ccccc1)NC(=O)N[C@H](CO)CC2	-0.334	0.336 (inactive)	0.553 (inactive)	0.148 (inactive)	-0.324 (inactive)	-0.403	-0.0576	-0.794	-0.641	0.624	-0.878 (inactive)	-0.0954	0.965 (inactive)	0.308 (inactive)	-0.119 (inactive)	0.728 (inactive)	-0.638	0.0368 (inactive)	0.338 (inactive)	0.282
CC(CO)N1C(=O)[C@@H]2[C@H]3C(=O)OCC=C[C@H]3OC23C=CCN(C(C)(C)C)C(=O)[C@@H]13 (stereo not given in full)	-0.329	-0.304 (inactive)	1.15 (inactive)	-0.354 (inactive)	-0.304 (inactive)	0.769	-0.154	-1.5	-0.163	-0.405	-0.771 (inactive)	-0.407	0.16 (inactive)	-0.0471 (inactive)	-0.0717 (inactive)	-0.23 (inactive)	-0.105	0.566 (inactive)	0.401 (inactive)	1.43
COCCCNC(=O)[C@@]1(Cc2ccccc2N=[N+]=[N-])COC(c2ccc(OCCCO)cc2)=N1	0.926	-1.63 (inactive)	0.53 (inactive)	-0.641 (inactive)	-0.849 (inactive)	1.63	0.0184	0.308	0.614	-0.676	1.21 (inactive)	0.35	27.4 (active)	16.4 (active)	2.03 (inactive)	2.36 (inactive)	-0.44	-1.62 (inactive)	0.528 (inactive)	-0.146
COC(=O)[C@@]1(Cc2ccccc2N=[N+]=[N-])N=C(c2ccc(OCCCO)cc2)O[C@H]1c1ccccc1N=[N+]=[N-]	0.323	-5.44 (inactive)	-0.455 (inactive)	1.53 (inactive)	0.237 (inactive)	0.169	0.221	-0.266	0.0067	0.58	1.24 (inactive)	0.373	24.9 (active)	13.3 (active)	0.531 (inactive)	3.93 (inactive)	0.342	-1.58 (inactive)	0.802 (inactive)	-0.833
CC(C)(C)N1CC=CC23O[C@@H]4C=CCOC(=O)[C@@H]4[C@H]2C(=O)N(CCCCCCO)[C@@H]3C1=O (stereo not given in full)	-0.373	0.0926 (inactive)	2.06 (inactive)	0.475 (inactive)	0.437 (inactive)	-0.772	-0.209	-0.191	0.769	-1.13	-0.348 (inactive)	-0.108	1.69 (inactive)	0.127 (inactive)	0.935 (inactive)	0.381 (inactive)	-0.613	0.959 (inactive)	-0.503 (inactive)	1.47
CCOC(=O)c1ccc(NC(=O)O[C@H]2[C@H](OC(=O)Nc3ccc4c(c3)OCO4)[C@@H](OC(=O)Nc3ccc4c(c3)OCO4)[C@@H](OC)O[C@@H]2CO)cc1	0.332	-1.23 (inactive)	0.164 (inactive)	0.148 (inactive)	-0.557 (inactive)	0.398	0.38	0.164	0.676	1.73	0.113 (inactive)	0.325	10.4 (active)	1.31 (inactive)	0.843 (inactive)	0.593 (inactive)	0.0796	-3.35 (inactive)	-0.689 (inactive)	-1.77
C=CCC(OC(C)=O)[C@@H]1[C@@H](N(Cc2cc3ccccc3o2)C(=O)Cc2ccc(F)cc2)c2cc(OCCCO)ccc2N1C(=O)c1ccc2ccccc2c1 (stereo not given in full)	0.117	-0.008 (inactive)	0.101 (inactive)	2.6 (inactive)	0.86 (inactive)	0.0943	-0.176	-0.312	0.237	0.697	-0.959 (inactive)	0.106	1.18 (inactive)	0.305 (inactive)	-0.97 (inactive)	0.112 (inactive)	-0.448	0.512 (inactive)	0.957 (inactive)	2.34
O=C1OCC=C[C@H]2OC34C=CCN(Cc5ccccc5)C(=O)[C@H]3N(CCCCCCO)C(=O)[C@@H]4[C@@H]12 (stereo not given in full)	-0.495	-0.203 (inactive)	-0.955 (inactive)	-1.18 (inactive)	-0.185 (inactive)	-0.447	-0.238	1.6	1.29	-0.289	2.56 (inactive)	-0.152	0.987 (inactive)	-0.567 (inactive)	-0.368 (inactive)	-0.924 (inactive)	1.02	1.22 (inactive)	-0.272 (inactive)	1.87
Cc1ccc(S[C@]2(C(=O)NCCCN(C)C)CC(=O)N(C3CCCCC3)[C@@H]2c2ccc(CO)cc2)cc1	-0.178	-1.19 (inactive)	-0.903 (inactive)	0.0279 (inactive)	1.46 (inactive)	-0.677	-0.0375	-1.74	-1.11	-0.728	0.344 (inactive)	0.199	4.64 (inactive)	0.695 (inactive)	2.17 (inactive)	0.819 (inactive)	-0.358	-2.24 (inactive)	-2.06 (inactive)	-1.4
